Experimental data taken from PubChem BioAssay (NCI).
The panel holds about 79,000 compounds, 15% with a hit somewhere; the sample as a whole holds those more often. A number with no mark means an inactive call. The source made the active and inactive calls. No stated cut-off is given here; in the data, active means growth inhibition above about 70%; inactive means the rest.

Key:
[1] = NCI Yeast Anticancer Drug Screen. Data for the rad50 strain (AID 155);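 further: 0% = growth of vehicle-only cultures of the same strain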; details: S. cerevisiae rad50 strain growth inhibition; at 50.0 µM; active compounds read high
Method in brief: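 Readout: growth inhibition relative to vehicle-treated cultures. Compound exposure was carried out in a genetically defined yeast strain deficient in DNA damage repair.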

[2] = NCI Yeast Anticancer Drug Screen. Data for the mec2-1 strain (AID 157); details: S. cerevisiae mec2-1 strain, at 50.0 µM, active compounds read high
Method in brief: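 Vehicle-treated cultures served as reference for growth inhibition of compound-exposed mec2-1 yeast.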

[3] = NCI Yeast Anticancer Drug Screen. Data for the sgs1 mgt1 strain (AID 161);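 further: 0% = growth of cultures given vehicle only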; details: S. cerevisiae sgs1 mgt1 strain, at 50.0 µM, active compounds read high
Method in brief: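 Genetically altered yeast, compound exposure, growth inhibition relative to vehicle.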

[4] = NCI Yeast Anticancer Drug Screen. Data for the cln2 rad14 strain (AID 165);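 further: 0% = growth equal to vehicle treated cultures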; details: S. cerevisiae cln2 rad14 strain, at 50.0 µM, active compounds read high
Method in brief: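 Each compound was tested on cln2 rad14 yeast. Inhibition of growth was calculated against vehicle-exposed controls.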

[5] = NCI Yeast Anticancer Drug Screen. Data for the bub3 strain (AID 167); details: S. cerevisiae bub3 mutant strain, at 50.0 µM, active compounds read high
Method in brief: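 Readout: yeast growth inhibition, expressed relative to vehicle-only wells. The test organism is a mutant strain from a panel with lesions in DNA repair or checkpoint genes.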

[6] = NCI Yeast Anticancer Drug Screen. Data for the mlh1 rad18 strain (AID 175); details: S. cerevisiae mlh1 rad18 strain growth inhibition; at 50.0 µM; active compounds read high
Method in brief: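 Vehicle-treated cultures served as the reference for growth inhibition in a yeast strain carrying DNA damage repair alterations exposed to each compound.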

Cc1c(-c2nc(N)nc(C3CC3)c2C)nc(N)nc1C1CC1
growth inhibition [1]: 4.55% | growth inhibition [2]: -9.1% | growth inhibition [3]: -12.7% | growth inhibition [4]: -11.7% | growth inhibition [5]: -26.8% | growth inhibition [6]: -7.35%

COCCNC(c1ccccc1)C(O)c1ccccc1 (configuration not stated)
growth inhibition [1]: 6.4% | growth inhibition [2]: -15.6% | growth inhibition [3]: -5.15% | growth inhibition [4]: -33% | growth inhibition [5]: 7.5% | growth inhibition [6]: -7.85%

COc1ccc(/C=C/C(=O)C(CN(C)C)CN(C)C)cc1OC
growth inhibition [1]: -0.95% | growth inhibition [2]: -6.7% | growth inhibition [3]: -25.2% | growth inhibition [4]: -4.8% | growth inhibition [5]: -6.55% | growth inhibition [6]: -16.4%

O=C1OC(c2ccc(O)c(O)c2)(c2ccc(O)c(O)c2)c2ccccc21
growth inhibition [1]: -27.9% | growth inhibition [2]: -24.2% | growth inhibition [3]: -27.1% | growth inhibition [4]: 5.8% | growth inhibition [5]: -21.7% | growth inhibition [6]: -32.6%

Clc1ccc(N=C2c3ccccc3CN2c2ccc(Cl)cc2)cc1
growth inhibition [1]: -32.6% | growth inhibition [2]: -20.1% | growth inhibition [3]: -14.4% | growth inhibition [4]: -4.85% | growth inhibition [5]: -22.3% | growth inhibition [6]: -13.9%

N#CC1=C(N)NC(=O)C(C(N)=O)C1c1ccccc1Cl (configuration not stated)
growth inhibition [1]: -16.6% | growth inhibition [2]: -13.4% | growth inhibition [3]: -12.1% | growth inhibition [4]: -11.3% | growth inhibition [5]: -11.4% | growth inhibition [6]: -12.8%

NC(=O)C(F)(F)c1ccccc1
growth inhibition [1]: 2.3% | growth inhibition [2]: -12.8% | growth inhibition [3]: 14.8% | growth inhibition [4]: 10.1% | growth inhibition [5]: 21.4% | growth inhibition [6]: 9.8%

COc1cccc(/C=C\c2ccc(O)cc2)c1
growth inhibition [1]: 87% (active) | growth inhibition [2]: 91% (active) | growth inhibition [3]: 92% (active) | growth inhibition [4]: 92% (active) | growth inhibition [5]: 91.2% (active) | growth inhibition [6]: 91.5% (active)

CCOC(=O)C(C(=O)CC)C(=O)OCC
growth inhibition [1]: 14.3% | growth inhibition [2]: 11.3% | growth inhibition [3]: 16.2% | growth inhibition [4]: 7.65% | growth inhibition [5]: 14.2% | growth inhibition [6]: 13.4%

O=C(OC(=O)c1cccc(Br)c1)c1cccc(Br)c1
growth inhibition [1]: 10.2% | growth inhibition [2]: -10.5% | growth inhibition [3]: 26% | growth inhibition [4]: 34.8% | growth inhibition [5]: -5.7% | growth inhibition [6]: 1%

CC(=O)N(/C=C\C1=[N+](C)CCS1)c1ccccc1
growth inhibition [1]: 10.2% | growth inhibition [2]: -10.4% | growth inhibition [3]: 20.4% | growth inhibition [4]: 18.9% | growth inhibition [5]: 18.1% | growth inhibition [6]: 12.7%

Cc1ccc2ccc(C)nc2c1
growth inhibition [1]: 15.8% | growth inhibition [2]: -23.7% | growth inhibition [3]: -5.85% | growth inhibition [4]: 7.15% | growth inhibition [5]: 18.2% | growth inhibition [6]: -22.9%

COC(=O)C(NC(=O)C(C)N1C(=O)CCC(NS(=O)(=O)c2ccc(C)cc2)C1=O)C(C)C (configuration not stated)
growth inhibition [1]: 30.1% | growth inhibition [2]: 8% | growth inhibition [3]: 9.4% | growth inhibition [4]: 1.05% | growth inhibition [5]: 3.55% | growth inhibition [6]: 15.8%

COC(=O)/C(=C/Cl)NC(C)=O
growth inhibition [1]: 3.2% | growth inhibition [2]: -7.55% | growth inhibition [3]: -4.8% | growth inhibition [4]: -9.9% | growth inhibition [5]: 8.7% | growth inhibition [6]: 5.8%

COc1ccc(C)cc1NC(=O)c1c(Br)c(Br)c(Br)c(Br)c1C(=O)O
growth inhibition [1]: 4.25% | growth inhibition [2]: -11.1% | growth inhibition [3]: 10.4% | growth inhibition [4]: 12.8% | growth inhibition [5]: 6.8% | growth inhibition [6]: 10.8%

Cc1ccc(/C=N/NC2=NCCN2)s1
growth inhibition [1]: -0.4% | growth inhibition [2]: 8% | growth inhibition [3]: 4.35% | growth inhibition [4]: 8.15% | growth inhibition [5]: -5.05% | growth inhibition [6]: 9.75%

CCCCCCCCCCCCCCCC[N+](C)(C)CCN
growth inhibition [1]: 98.9% (active) | growth inhibition [2]: 50.8% | growth inhibition [3]: 58.4% | growth inhibition [4]: 73.4% (active) | growth inhibition [5]: 49.2% | growth inhibition [6]: 59.7%

C=C(CCCC(C)OC(C)OCC)[Si](C)(C)C (configuration not stated)
growth inhibition [1]: -26.2% | growth inhibition [2]: -52% | growth inhibition [3]: -20.6% | growth inhibition [4]: -7.15% | growth inhibition [5]: -23.6% | growth inhibition [6]: -37.9%

O=S(=O)(Cc1c(Cl)c(Cl)c(Cl)c(Cl)c1Cl)c1ccc(Cl)cc1
growth inhibition [1]: 1.2% | growth inhibition [2]: -0.6% | growth inhibition [3]: -1.25% | growth inhibition [4]: -17.8% | growth inhibition [5]: 2.4% | growth inhibition [6]: -2.4%

CCOC(=O)C1=CC(C)(C(=O)OCC)Nc2c(nc(SC)n(C)c2=O)N1 (configuration not stated)
growth inhibition [1]: -19.4% | growth inhibition [2]: -21.2% | growth inhibition [3]: -16.3% | growth inhibition [4]: 16.8% | growth inhibition [5]: -1.55% | growth inhibition [6]: 14.2%

CCn1cc2c(=O)n3ncn(-c4ccc(Br)cc4)c3nc2n1
growth inhibition [1]: -8.05% | growth inhibition [2]: 9.75% | growth inhibition [3]: 3.2% | growth inhibition [4]: -16.4% | growth inhibition [5]: -28.8% | growth inhibition [6]: -12.2%

CC(=O)N(C)c1ccc(NC(=O)Cc2ccccc2)cc1
growth inhibition [1]: 12.7% | growth inhibition [2]: 22.7% | growth inhibition [3]: 23.6% | growth inhibition [4]: 9.95% | growth inhibition [5]: 35.5% | growth inhibition [6]: -2.35%

COc1cc([C@@H]2c3cc4c(cc3[C@@H](Nc3ccccc3C(=O)c3ccccc3)[C@H]3COC(=O)[C@H]23)OCO4)cc(OC)c1OC
growth inhibition [1]: 9.35% | growth inhibition [2]: 9.95% | growth inhibition [3]: -18.5% | growth inhibition [4]: 13.2% | growth inhibition [5]: 1.05% | growth inhibition [6]: -34.5%

C[C@@H](Oc1ccc(Oc2cnc3ccc(Cl)cc3n2)cc1)C(=O)O
growth inhibition [1]: 15.8% | growth inhibition [2]: 5.4% | growth inhibition [3]: 4.2% | growth inhibition [4]: 37.8% | growth inhibition [5]: 15.2% | growth inhibition [6]: 3.95%

O=C(NC(Nc1ccc(F)cc1)(C(F)(F)F)C(F)(F)F)C(C(F)(F)F)C(F)(F)F
growth inhibition [1]: 87.4% (active) | growth inhibition [2]: 88.6% (active) | growth inhibition [3]: 91.8% (active) | growth inhibition [4]: 92.2% (active) | growth inhibition [5]: 90.7% (active) | growth inhibition [6]: 93.2% (active)

O=C(NC(C(=O)O)c1ccccc1)c1ccc([N+](=O)[O-])cc1 (configuration not stated)
growth inhibition [1]: 8.2% | growth inhibition [2]: 10.1% | growth inhibition [3]: 13.4% | growth inhibition [4]: -0.6% | growth inhibition [5]: 31.6% | growth inhibition [6]: 11.6%

O=C(O)COc1ccc2ccccc2c1
growth inhibition [1]: -15.4% | growth inhibition [2]: 3.55% | growth inhibition [3]: -22.9% | growth inhibition [4]: -14.8% | growth inhibition [5]: 4.15% | growth inhibition [6]: 2.1%

CC(=O)CCCCc1ccccc1
growth inhibition [1]: -1.45% | growth inhibition [2]: -8.45% | growth inhibition [3]: -9.3% | growth inhibition [4]: -71.6% | growth inhibition [5]: -9.2% | growth inhibition [6]: -1%

c1ccc([P+](CCNCCNCC[P+](c2ccccc2)(c2ccccc2)c2ccccc2)(c2ccccc2)c2ccccc2)cc1
growth inhibition [1]: 6.3% | growth inhibition [2]: 9.25% | growth inhibition [3]: -13.8% | growth inhibition [4]: 5.65% | growth inhibition [5]: -5.2% | growth inhibition [6]: -0.6%

COc1cc(C(=O)C(C)Br)cc(OC)c1OC (configuration not stated)
growth inhibition [1]: 3.1% | growth inhibition [2]: 46.1% | growth inhibition [3]: 64.9% | growth inhibition [4]: -23% | growth inhibition [5]: 68.2% | growth inhibition [6]: 62.4%

CCOC(=O)C1(Br)C(c2ccccc2)NC(=O)NC1(C)Br (configuration not stated)
growth inhibition [1]: 9.15% | growth inhibition [2]: -12.2% | growth inhibition [3]: 0.6% | growth inhibition [4]: 12.8% | growth inhibition [5]: -1.75% | growth inhibition [6]: -14.6%

COc1ccc(Nc2cnc3cc(N)ccc3n2)cc1OC
growth inhibition [1]: -15.3% | growth inhibition [2]: -21.6% | growth inhibition [3]: -38.5% | growth inhibition [4]: -8.35% | growth inhibition [5]: -30.3% | growth inhibition [6]: 1.7%

O=c1[nH]n2c(=O)cc[nH]c2c1-c1nnns1
growth inhibition [1]: -15.8% | growth inhibition [2]: -2.95% | growth inhibition [3]: -36.1% | growth inhibition [4]: 9.65% | growth inhibition [5]: -21.1% | growth inhibition [6]: -25.2%

Cc1ccc2nc(C(O)C(O)C(O)CO)[nH]c2c1 (configuration not stated)
growth inhibition [1]: -11.3% | growth inhibition [2]: -14.9% | growth inhibition [3]: 10.7% | growth inhibition [4]: -11.6% | growth inhibition [5]: -25.7% | growth inhibition [6]: -12.7%

Cc1cccc(NC(=S)N(CCC#N)C2CCCCC2)c1
growth inhibition [1]: 1.6% | growth inhibition [2]: -2.85% | growth inhibition [3]: 14.8% | growth inhibition [4]: 7% | growth inhibition [5]: 18.6% | growth inhibition [6]: 9.85%

O=C(OCC(OC(=O)c1ccccc1)C(OC(=O)c1ccccc1)C(COC(=O)c1ccccc1)OC(=O)c1ccccc1)c1ccccc1 (configuration not stated)
growth inhibition [1]: 67% | growth inhibition [2]: 26.1% | growth inhibition [3]: 56.9% | growth inhibition [4]: 0.2% | growth inhibition [5]: 16.4% | growth inhibition [6]: 52.4%

C=C(C(=C)P(=S)(c1ccccc1)c1ccccc1)P(=S)(c1ccccc1)c1ccccc1
growth inhibition [1]: -10% | growth inhibition [2]: -10.7% | growth inhibition [3]: -37.1% | growth inhibition [4]: -7.15% | growth inhibition [5]: -5.8% | growth inhibition [6]: -16.3%
